Test results published in PubChem BioAssay AID1159580 (chemical genetic matrix, 2015).
“And” between values parts separate entries of the source, which are not always exact repeats. Identical values can stand only once. The whole screen tested about 5,500 compounds, of which about 2,000 (36%) were called active. Not shown: some 18% with an inconclusive outcome. Rule as the data show it: active = normalized growth mostly below about 0.91 (no sharp cut-off); inconclusive = no clear call, values can overlap the other calls; inactive = mostly above about 0.92. The list shows a part of the results.

Assay: chemical genetic growth profiling, strain panel (AID 1159580);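 also: tested at 20 µM; growth read once vehicle control cultures reached saturation at 30 °C; 1 = growth at the plate median or of vehicle wells; lower values mean less growth of the strain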
Details: S. cerevisiae deletion strains, growth OD

Measured: normalized growth

COc1cc2c(cc1O)CCNC2C (stereo not drawn)
inactive: locus YAL021C, strain ccr4, hits give low values 1.01 | locus YAL026C, strain drs2, hits give low values 1 | locus YAL030W, strain snc1, hits give low values 0.993 | locus YBL061C, strain skt5, hits give low values 1 | locus YBR009C, strain hhf1, hits give low values 1 | locus YBR021W, strain FUR4, hits give low values 1.01 | locus YBR023C, strain chs3, hits give low values 0.999 | locus YBR171W, strain sec66, hits give low values 0.982 | locus YBR229C, strain ROT2, hits give low values 0.993 | locus YBR231C, strain swc5, hits give low values 0.984 | locus YBR279W, strain paf1, hits give low values 0.996 | locus YCL011C, strain gbp2, hits give low values 0.992 | locus YCL016C, strain dcc1, hits give low values 1.01 | locus YCL029C, strain bik1, hits give low values 0.968 | locus YCL061C, strain MRC1, hits give low values 0.989 | locus YCL069W, strain vba3, hits give low values 0.996 | locus YCR088W, strain abp1, hits give low values 0.975 | locus YDL005C, strain med2, hits give low values 0.978 | locus YDL035C, strain GPR1, hits give low values 1.03 | locus YDL040C, strain nat1, hits give low values 0.991 | locus YDL074C, strain BRE1, hits give low values 1 | locus YDL101C, strain DUN1, hits give low values 0.989 | locus YDL134C, strain PPH21, hits give low values 1 | locus YDL185W, strain tfp1, hits give low values 0.981 | locus YDL192W, strain arf1, hits give low values 0.976 | locus YDR001C, strain nth1, hits give low values 0.999 | locus YDR069C, strain doa4, hits give low values 0.975 | locus YDR101C, strain arx1, hits give low values 0.963 | locus YDR137W, strain rgp1, hits give low values 0.99 | locus YDR150W, strain NUM1, hits give low values 0.996 | locus YDR159W, strain sac3, hits give low values 1.01 | locus YDR162C, strain NBP2, hits give low values 1.01 | locus YDR195W, strain ref2 0.94 | locus YDR297W, strain sur2, hits give low values 0.993 | locus YDR318W, strain mcm21, hits give low values 0.982 | locus YDR334W, strain swr1, hits give low values 0.99 | locus YDR335W, strain msn5, hits give low values 0.983 | locus YDR388W, hits give low values 0.98 | locus YDR392W, strain spt3, hits give low values 1.03 | locus YDR502C, strain sam2, hits give low values 0.982 | locus YEL003W, strain gim4, hits give low values 0.999 | locus YEL037C, strain rad23, hits give low values 1 | locus YEL061C, strain CIN8 (second series), hits give low values 0.99 | locus YEL061C, strain CIN8, hits give low values 0.996 | locus YER015W, strain faa2, hits give low values 0.995 | locus YER016W, strain bim1, hits give low values 1.01 | locus YER110C, hits give low values 0.965 | locus YER111C, strain swi4, hits give low values 0.975 | locus YER155C, strain BEM2 (second series), hits give low values 0.94 | locus YER155C, strain BEM2, hits give low values 0.98 | locus YER167W, strain BCK2, hits give low values 1.01 | locus YFR010W, strain ubp6, hits give low values 0.978 | locus YGL078C, strain dbp3, hits give low values 0.984 | locus YGL086W, strain mad1, hits give low values 0.968 | locus YGL167C, strain pmr1, hits give low values 0.993 | locus YGL173C, strain kem1, hits give low values 1 | locus YGL227W, strain vid30, hits give low values 0.993 | locus YGL240W, strain doc1, hits give low values 0.971 | locus YGL248W, strain PDE1, hits give low values 0.988 | locus YGL253W, strain hxk2, hits give low values 1 | locus YGR135W, strain pre9, hits give low values 0.977 | locus YGR252W, strain gcn5, hits give low values 0.983 | locus YHR013C, strain ard1, hits give low values 0.99 | locus YHR027C, strain rpn1, hits give low values 1 | locus YHR030C, strain SLT2, hits give low values 0.993 and 1.05 | locus YHR079C, strain IRE1 (second series), hits give low values 0.979 | locus YHR079C, strain IRE1, hits give low values 1.05 | locus YHR094C, strain hxt1, hits give low values 0.971 | locus YHR129C, strain ARP1, hits give low values 0.992 | locus YHR142W, strain chs7, hits give low values 1.01 | locus YHR200W, strain rpn10, hits give low values 1 | locus YIL066C, strain RNR3, hits give low values 1.01 | locus YIL073C, strain SPO22, hits give low values 0.963 | locus YIL125W, strain kgd1, hits give low values 0.981 | locus YIR030C, strain dcg1, hits give low values 0.978 | locus YJL092W, strain hpr5, hits give low values 0.991 | locus YJL095W, strain BCK1 (second series), hits give low values 0.978 | locus YJL095W, strain BCK1, hits give low values 0.984 and 1.01 | locus YJL115W, strain asf1, hits give low values 0.988 | locus YJL129C, strain trk1, hits give low values 0.99 | locus YJL134W, strain LCB3, hits give low values 0.995 | locus YJL154C, strain vps35, hits give low values 0.994 | locus YJL164C, strain tpk1, hits give low values 1 | locus YJL166W, strain qcr8, hits give low values 0.987 | locus YJL168C, strain set2, hits give low values 0.973 | locus YJL187C, strain SWE1 (second series), hits give low values 0.992 | locus YJR043C, strain POL32, hits give low values 1.05 | locus YJR066W, strain TOR1, hits give low values 0.982 | locus YKL009W, strain mrt4, hits give low values 0.961 | locus YKL068W, hits give low values 0.987 | locus YKL085W, strain MDH1 (second series), hits give low values 0.982 | locus YKL085W, strain MDH1, hits give low values 0.982 | locus YKL160W, strain elf1, hits give low values 0.994 | locus YKR001C, strain vps1, hits give low values 0.958 | locus YKR026C, strain gcn3, hits give low values 0.989 | locus YKR091W, strain srl3, hits give low values 0.991 | locus YLL001W, strain dnm1, hits give low values 0.982 | locus YLL026W, hits give low values 0.987 | locus YLL041C, strain sdh2, hits give low values 0.992 | locus YLR027C, strain aat2, hits give low values 0.98 | locus YLR039C, strain RIC1, hits give low values 1.02 | locus YLR058C, strain SHM2, hits give low values 0.995 | locus YLR102C, strain apc9, hits give low values 0.974 | locus YLR113W, strain HOG1, hits give low values 0.977 | locus YLR221C, strain rsa3, hits give low values 0.996 | locus YLR258W, strain gsy2, hits give low values 0.998 | locus YLR262C, strain YPT6 (second series), hits give low values 0.994 | locus YLR262C, strain YPT6, hits give low values 1.05 | locus YLR268W, strain sec22, hits give low values 0.965 | locus YLR320W, strain mms22, hits give low values 0.994 | locus YLR330W, strain CHS5, hits give low values 1 | locus YLR342W, strain FKS1 (second series), hits give low values 1.03 | locus YLR342W, strain FKS1, hits give low values 0.987 | locus YLR357W, strain rsc2, hits give low values 0.979 | locus YLR370C, strain arc18, hits give low values 0.988 | locus YLR371W, strain rom2, hits give low values 0.967 | locus YLR384C, strain iki3, hits give low values 0.985 | locus YLR418C, strain cdc73, hits give low values 0.973 | locus YML016C, strain PPZ1, hits give low values 0.991 | locus YML032C, strain rad52, hits give low values 0.99 | locus YML120C, strain ndi1, hits give low values 0.991 | locus YML124C, strain tub3, hits give low values 0.984 | locus YMR058W, strain fet3, hits give low values 0.991 | locus YMR078C, strain ctf18, hits give low values 0.977 | locus YMR125W, strain sto1, hits give low values 1 | locus YMR129W, hits give low values 0.996 | locus YMR205C, strain PFK2, hits give low values 0.991 | locus YMR223W, strain ubp8, hits give low values 0.985 | locus YMR231W, strain pep5, hits give low values 0.984 | locus YMR307W, strain GAS1, hits give low values 1.08 | locus YNL067W, strain RPL9B, hits give low values 0.988 | locus YNL071W, strain lat1, hits give low values 0.988 | locus YNL128W, strain TEP1, hits give low values 0.992 | locus YNL153C, strain GIM3, hits give low values 0.988 | locus YNL183C, strain NPR1, hits give low values 0.974 | locus YNL209W, strain ssb2, hits give low values 0.997 | locus YNL233W, strain BNI4, hits give low values 0.982 | locus YNL248C, strain rpa49, hits give low values 0.997 | locus YNL250W, strain rad50, hits give low values 0.99 | locus YNL271C, strain bni1, hits give low values 0.975 | locus YNL298W, strain CLA4, hits give low values 0.989 | locus YNL307C, strain MCK1, hits give low values 0.969 | locus YNL322C, strain KRE1 (second series), hits give low values 0.98 | locus YNR049C, strain mso1, hits give low values 0.987 | locus YNR052C, strain pop2, hits give low values 0.973 | locus YOL012C, strain htz1 0.945 | locus YOL147C, strain pex11, hits give low values 0.979 | locus YOR001W, strain rrp6, hits give low values 0.958 | locus YOR061W, strain CKA2, hits give low values 0.997 | locus YOR069W, strain VPS5, hits give low values 0.987 | locus YOR070C, strain gyp1, hits give low values 0.999 | locus YOR080W, strain dia2, hits give low values 0.987 | locus YOR083W, strain WHI5, hits give low values 0.988 | locus YOR106W, strain vam3, hits give low values 0.989 | locus YOR136W, strain idh2, hits give low values 0.964 | locus YOR144C, strain elg1, hits give low values 0.983 | locus YOR184W, strain ser1, hits give low values 0.988 | locus YOR231W, strain MKK1, hits give low values 1 | locus YOR265W, strain rbl2, hits give low values 0.984 | locus YOR270C, strain vph1, hits give low values 1.02 | locus YOR290C, strain snf2, hits give low values 0.999 | locus YOR316C, strain cot1, hits give low values 0.981 | locus YPL051W, strain arl3, hits give low values 0.985 | locus YPL055C, strain LGE1, hits give low values 1 | locus YPL078C, strain atp4, hits give low values 0.989 | locus YPL106C, strain sse1, hits give low values 0.991 | locus YPL240C, strain hsp82, hits give low values 1 | locus YPL256C, strain CLN2, hits give low values 1.06 | locus YPR119W, strain clb2, hits give low values 0.978 | locus YPR141C, strain kar3, hits give low values 0.968 | locus YPR163C, strain tif3, hits give low values 0.979 | locus YPR167C, strain met16, hits give low values 0.974 | strain wtn01, hits give low values 0.952
